ADAM10 inh – ADAM10 inhibition, QFRET primary screen; inhibition, % at 7 µM; recombinant ADAM10, EDANS/DABCYL FRET peptide cleavage, 3 h; AID 720582; O14672; 370,000 tested, 0.62% active;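 active = inhibition above a per-campaign cutoff equal to the mean of compounds falling between control-based bounds plus 3 SD, cut at about 20% in these data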
aDG glyco act – alpha-DG glycosylation activation | Pro5-aDG cells, alpha-DG glycosylation AlphaScreen (IIH6); 0% Pro5, 100% B10-LARGE cell signal | activation, % at 10 µM | 360,000 tested, 0.22% active | AID 624168;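 active = activation of at least 8% versus controls, or a plate z-score of at least 8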;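 also: Pro5 are CHO cells carrying HIG-tagged alpha-DG that lacks glycosylation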
ADAM17 inh – ADAM17 inhibition, QFRET primary screen; recombinant ADAM17, EDANS/DABCYL FRET peptide cleavage; P78536; inhibition, % at 6.95 µM; 370,000 tested, 0.83% active;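 active = inhibition above the mean of compounds lying between control limits plus 3 SD, set per campaign, cut at about 8.5% in these data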
GRIN3A LBD mod – modulates the human NR3A ligand-binding domain; NR3A LBD differential scanning fluorimetry, Tm shift; 0% = protein alone, 100% = glycine-bound protein; Tm shift relative to glycine control, % at 25 µM; 340,000 tested, 2.5% active; AID 1259313;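 active = melting temperature shift of at least 10% of the positive control shift, at one fixed dose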
FAS-TE inh – inhibitors of human fatty acid synthase thioesterase domain. P49327. recombinant FAS-TE, OMFH fluorogenic substrate, fluorescence endpoint. inhibition, % at 15 µM. 360,000 tested, 0.67% active. AID 602261;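 active = compounds whose normalised, plate-corrected inhibition of enzyme fluorescence in the single-dose primary screen is 50% or more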
Of the large screens only hits and unclear results are named; the others gave an inactive call; ! = not active in a repeat. Compounds with a hit are over-represented: about 4% of the library has one in this group of screens.

Cc1ccc(OC(C)C(=O)Nc2ccc(Cl)cn2)c([N+](=O)[O-])n1 (configuration not stated)	none
COc1ccc(-c2ncn(CCC#N)c2[N+](=O)[O-])cc1	none
CC(CCc1ccccc1)NC(=O)C1CCN(C(=O)c2sccc2-n2cccc2)CC1 (configuration not stated)	none
N#C/C(=C\c1ccc(N2CCCC2)c([N+](=O)[O-])c1)c1nc2ccccc2[nH]1	none
O=C(Nc1ccc(S(=O)(=O)N2CCCc3ccccc32)cc1)C1CCCO1 (configuration not stated)	GRIN3A LBD mod 11 (no result: ADAM10 inh, ADAM17 inh)
OC[C@@H]1CN(Cc2ccc(Cl)cc2)C[C@H](n2cnc3c(NC4CCCC4)ncnc32)O1	none (no result: GRIN3A LBD mod)
COc1ccc(C(=O)CNc2ccccc2Br)cc1	GRIN3A LBD mod 17
Cc1cccc(-c2nnn3c2nc(NCCc2ccc(S(N)(=O)=O)cc2)c2ccccc23)c1	GRIN3A LBD mod 32.7
Nc1nc(=S)[nH]c2c1C1(CCCCC1)Cc1ccccc1-2	GRIN3A LBD mod 13
O=C(Oc1ccc(Br)cc1C(=S)N1CCCC1)c1ccccc1F	none
O=C(Nc1ccc(-c2nc3ccc(NC(=O)c4cccs4)cc3[nH]2)cc1)c1cccs1	GRIN3A LBD mod 30
CC(=O)NCCNc1nc2c(-c3cccc(C)c3)nnn2c2ccccc12	none
CCOC(=O)N1CCN(c2ccc(F)cc2[N+](=O)[O-])CC1	GRIN3A LBD mod 23
CCCC(=O)Nn1cnc2c(c1=O)C1(CCCC1)Cc1ccccc1-2	none
O=C(NNc1ccc(C(F)(F)F)cc1[N+](=O)[O-])c1ccc(NS(=O)(=O)c2ccc(F)cc2)cc1	GRIN3A LBD mod 22
CCOc1ccc2nc(NS(=O)(=O)c3ccc4c(c3)n(C)c(=O)n4C)sc2c1	GRIN3A LBD mod 29
COc1ccc(/C=N/NC(=O)c2ccc(NC(=O)c3ccccc3Br)cc2)cc1	GRIN3A LBD mod 27
O=C(Cn1cccn1)N1CCCC(Nc2ccc(F)c(F)c2)C1 (configuration not stated)	none
O=C(COc1cccc(NC(=O)c2cccs2)c1)c1ccc(F)cc1	GRIN3A LBD mod 13
COc1cccc(/C=N/Nc2nc(Nc3ccc([N+](=O)[O-])cc3)nc(N3CCCC3)n2)c1O	GRIN3A LBD mod 23
O=C1NC(=S)SC1=Cc1cc(Br)ccc1O	GRIN3A LBD mod 31
O=C(c1cccc(Cl)c1)N1CCC2CC1c1cc(-c3ccc(F)cc3)ccc12 (configuration not stated)	none
CCCOc1ccc(C(=O)Nn2c(C)nc3ccccc3c2=O)cc1	GRIN3A LBD mod 11
c1ccc(Cn2ccc3ccc(-c4ccc5ccn(Cc6ccc(-c7ccccc7)cc6)c5c4)cc32)cc1	none (no result: aDG glyco act, GRIN3A LBD mod, FAS-TE inh)
COc1ccc(NC(=O)Nc2cccc3c2O[C@H](CN(C)S(=O)(=O)c2cn(C)cn2)[C@@H](C)CN([C@H](C)CO)C3=O)cc1	GRIN3A LBD mod 15.5
Cc1onc(-c2ccccc2Cl)c1C(=O)OCC(=O)c1ccc2c(c1)OCCO2	GRIN3A LBD mod 12
Cn1cnc([N+](=O)[O-])c1Sc1nc(N)nc2c1ncn2Cc1ccccc1	none
CC(C)(O)C#Cc1ccc(CN2CCN(Cc3ccsc3)C(CCO)C2)cc1 (configuration not stated)	none
O=C(NNC(=O)c1cccnc1SCc1cccc([N+](=O)[O-])c1)c1ccc(F)cc1	none
O=C(Nc1ccc(O)cc1)c1ccccc1OCc1ccccc1	none
CCOc1ccc(S(=O)(=O)N2c3ccccc3CC2C)cc1 (configuration not stated)	GRIN3A LBD mod 14
COc1cccc2cc(-c3nnc(SCC(=O)Nc4cc(C(F)(F)F)ccc4Cl)n3N)oc12	GRIN3A LBD mod 11
CC(=O)N1CCc2ccc(S(=O)(=O)N3CCN(C)CC3)cc21	none
Cc1ccc(C)c(-c2cc(C(=O)Nc3nccs3)c3ccccc3n2)c1	none
COC(=O)c1ccc(NC(=S)NCCc2ccc(OC)cc2)cc1	none
O=C(Cc1cccc(NC(=O)C2CCN(S(=O)(=O)c3cccc([N+](=O)[O-])c3)CC2)c1)Nc1cccc(C(=O)N2CCCCC2)c1	GRIN3A LBD mod 11.4
Cc1ccc(C(=O)Cn2c(C)cc(C)c(C#N)c2=O)cc1	GRIN3A LBD mod 13
CCCc1nc(SCc2ccccn2)c2c(=O)n(C)c(=O)n(C)c2n1	none
O=C(N/C(=C/c1cccc([N+](=O)[O-])c1)C(=O)N1CCCCC1)c1cccs1	none
COc1ccc(CCNC(=O)Nc2ccc3c(c2)OCO3)cc1OC	none
COc1ccc(NS(=O)(=O)c2cccc(NC(=O)CCC(=O)c3cccs3)c2)cc1	none
COc1ccc(-c2cc(C(=O)N/N=C/c3cccnc3)c3ccccc3n2)cc1	none
COCCN(C(=O)COC(=O)CCC1CCCCC1)c1c(N)n(Cc2ccccc2)c(=O)[nH]c1=O	none (no result: GRIN3A LBD mod)
COC(=O)CC(NS(=O)(=O)c1cccs1)c1cccc2ccccc12 (configuration not stated)	none
Cc1ccc(S(=O)(=O)/N=C2\SC(CC(=O)Nc3ccc(F)cc3)C(=O)N2c2ccccc2)cc1 (configuration not stated)	none
Nc1nonc1-n1nnc(C(=O)N/N=C/c2cccc(O)c2)c1CN1CCCC1	GRIN3A LBD mod 12
Cc1ccc(C(=O)Nc2ccccc2OC(F)F)cc1	GRIN3A LBD mod 13
CCOC(=O)C1CCN(C(=O)CN2C(=O)c3ccccc3S2(=O)=O)CC1	GRIN3A LBD mod 18.1
O=C(Oc1ccc(Br)cc1C(=S)N1CCCCC1)c1cc([N+](=O)[O-])cc([N+](=O)[O-])c1	FAS-TE inh 53 (no result: ADAM10 inh, ADAM17 inh)
O=C(Nc1ccc(/C=C/c2nc3ccccc3o2)cc1)c1c(F)cccc1F	GRIN3A LBD mod 20
COc1ccc(S(=O)(=O)Nc2c(C)nn(C)c2C)cc1Br	none
COc1ccc(C2SCCN2C(=S)Nc2cccc(Cl)c2)cc1 (configuration not stated)	GRIN3A LBD mod 15.7
CCCCNC(=O)OCCCN1CCC2(CCC(c3ccccc3)CC2)C1 (configuration not stated)	none (no result: aDG glyco act, GRIN3A LBD mod, FAS-TE inh)
COc1ccc([C@H]2CC(=O)C=C(c3ccc4[nH]ccc4c3)C2)cc1OC	none
CCOc1ccc(C(=O)NC(C(=O)NCC(c2cccs2)N(C)C)C(C)C)cc1 (configuration not stated)	none
CCOc1ccc(NC(=O)Nc2ccc3nccnc3c2)cc1	GRIN3A LBD mod 24
S=C(NC1CC1)N1CCCc2ccccc21	none
CC(=O)Nc1ccc(S(=O)(=O)Oc2cccc(/C=C3\SC(N)=NC3=O)c2)cc1	GRIN3A LBD mod 36
CN1CCN(c2ccc(NC(=O)c3ccc(Cl)cc3Cl)cc2)CC1	none
CC(Oc1ccc2c(-c3ccccc3)cc(=O)oc2c1)C(=O)NCCN1CCOCC1 (configuration not stated)	none
C=CCCC1CN(CCCC)S(=O)(=O)c2c(F)cccc2O1 (configuration not stated)	GRIN3A LBD mod 18.1
CC(C)CC1NC(=O)N(CC(=O)Nc2ccc(OC(F)F)cc2)C1=O (configuration not stated)	GRIN3A LBD mod 27.0
COC(=O)c1c(C(=O)OC)c(-c2ccccc2)n2c1CCC2	none (no result: ADAM10 inh, ADAM17 inh)
O=C(Nc1ccccc1)Nc1nnc(/C=C/c2ccccc2Cl)s1	GRIN3A LBD mod 37.3
COC(=O)Cc1ccc(NC(=S)N2CCN(c3ccccn3)CC2)cc1	none
COc1ccc(/C(N)=N/OC(=O)c2c(-c3ccccc3Cl)noc2C)cc1OC	GRIN3A LBD mod 18
Cc1ccc2c(Cl)cc(Cl)c(OCC(=O)Nc3cccc(S(N)(=O)=O)c3)c2n1	GRIN3A LBD mod 11.1
O=C(OCn1nnc2ccccc2c1=O)c1ccc(S(=O)(=O)N2CCOCC2)cc1	none (no result: ADAM10 inh, ADAM17 inh)

Source: PubChem (several laboratories)
